From the supplement of paper PMC10849652 come the findings set out here.

Targets with a hit are over-represented here; the source holds about 8,800 in all. About 0.5% of all pairs of compound and target were hits.

Chain of UniProt Q9Y6H1 (Q9Y6H1 whole entry, looked up): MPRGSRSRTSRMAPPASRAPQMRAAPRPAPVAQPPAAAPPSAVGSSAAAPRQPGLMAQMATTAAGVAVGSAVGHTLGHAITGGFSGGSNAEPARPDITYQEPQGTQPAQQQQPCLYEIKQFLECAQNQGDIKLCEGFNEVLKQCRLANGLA
Chain of UniProt P23634 (P23634 whole entry, looked up): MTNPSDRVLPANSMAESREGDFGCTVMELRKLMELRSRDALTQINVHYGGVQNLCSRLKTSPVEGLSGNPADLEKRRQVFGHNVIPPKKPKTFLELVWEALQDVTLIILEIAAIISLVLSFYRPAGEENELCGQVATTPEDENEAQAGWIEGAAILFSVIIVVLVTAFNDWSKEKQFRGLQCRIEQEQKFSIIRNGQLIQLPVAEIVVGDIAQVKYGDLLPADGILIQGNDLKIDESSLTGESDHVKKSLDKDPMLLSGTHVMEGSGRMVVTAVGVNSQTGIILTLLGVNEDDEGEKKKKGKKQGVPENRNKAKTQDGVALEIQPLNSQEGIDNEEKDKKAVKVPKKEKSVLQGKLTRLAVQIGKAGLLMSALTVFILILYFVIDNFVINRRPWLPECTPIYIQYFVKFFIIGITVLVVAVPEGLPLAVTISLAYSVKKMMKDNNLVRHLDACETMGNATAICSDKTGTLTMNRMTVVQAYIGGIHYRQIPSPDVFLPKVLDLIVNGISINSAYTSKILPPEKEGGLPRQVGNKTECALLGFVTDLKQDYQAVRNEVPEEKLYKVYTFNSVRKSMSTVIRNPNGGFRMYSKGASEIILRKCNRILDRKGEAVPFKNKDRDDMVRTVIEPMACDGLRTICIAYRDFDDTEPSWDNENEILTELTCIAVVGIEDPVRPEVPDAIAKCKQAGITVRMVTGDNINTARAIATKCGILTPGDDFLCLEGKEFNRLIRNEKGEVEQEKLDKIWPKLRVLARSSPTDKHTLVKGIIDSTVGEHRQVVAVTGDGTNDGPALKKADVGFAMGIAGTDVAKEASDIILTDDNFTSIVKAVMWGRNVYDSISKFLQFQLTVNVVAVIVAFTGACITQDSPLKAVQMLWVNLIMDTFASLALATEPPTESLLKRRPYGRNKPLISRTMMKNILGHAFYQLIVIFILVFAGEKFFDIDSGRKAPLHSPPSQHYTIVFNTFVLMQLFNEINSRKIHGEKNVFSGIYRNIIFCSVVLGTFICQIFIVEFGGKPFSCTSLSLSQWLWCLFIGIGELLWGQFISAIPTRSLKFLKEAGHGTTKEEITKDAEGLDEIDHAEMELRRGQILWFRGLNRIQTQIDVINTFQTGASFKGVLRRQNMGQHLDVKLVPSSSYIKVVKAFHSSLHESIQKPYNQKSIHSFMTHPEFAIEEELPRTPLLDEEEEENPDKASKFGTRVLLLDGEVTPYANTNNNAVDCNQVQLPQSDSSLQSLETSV
Chain of UniProt O75143 (O75143 whole entry, looked up): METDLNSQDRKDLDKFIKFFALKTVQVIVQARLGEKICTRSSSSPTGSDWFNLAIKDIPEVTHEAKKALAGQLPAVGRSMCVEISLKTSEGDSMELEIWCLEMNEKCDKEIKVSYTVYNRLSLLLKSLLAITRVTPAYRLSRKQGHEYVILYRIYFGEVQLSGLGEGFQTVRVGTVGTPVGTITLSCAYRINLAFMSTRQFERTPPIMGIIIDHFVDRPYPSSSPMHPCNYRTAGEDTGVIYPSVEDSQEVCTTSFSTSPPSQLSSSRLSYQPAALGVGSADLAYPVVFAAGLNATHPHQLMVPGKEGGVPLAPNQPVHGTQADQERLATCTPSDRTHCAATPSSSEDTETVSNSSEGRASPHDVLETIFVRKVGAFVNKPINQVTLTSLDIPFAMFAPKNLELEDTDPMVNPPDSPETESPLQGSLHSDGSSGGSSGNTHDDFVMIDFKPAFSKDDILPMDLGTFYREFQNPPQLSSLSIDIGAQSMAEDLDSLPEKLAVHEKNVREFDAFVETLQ
Chain of UniProt Q92879 (Q92879 whole entry, looked up): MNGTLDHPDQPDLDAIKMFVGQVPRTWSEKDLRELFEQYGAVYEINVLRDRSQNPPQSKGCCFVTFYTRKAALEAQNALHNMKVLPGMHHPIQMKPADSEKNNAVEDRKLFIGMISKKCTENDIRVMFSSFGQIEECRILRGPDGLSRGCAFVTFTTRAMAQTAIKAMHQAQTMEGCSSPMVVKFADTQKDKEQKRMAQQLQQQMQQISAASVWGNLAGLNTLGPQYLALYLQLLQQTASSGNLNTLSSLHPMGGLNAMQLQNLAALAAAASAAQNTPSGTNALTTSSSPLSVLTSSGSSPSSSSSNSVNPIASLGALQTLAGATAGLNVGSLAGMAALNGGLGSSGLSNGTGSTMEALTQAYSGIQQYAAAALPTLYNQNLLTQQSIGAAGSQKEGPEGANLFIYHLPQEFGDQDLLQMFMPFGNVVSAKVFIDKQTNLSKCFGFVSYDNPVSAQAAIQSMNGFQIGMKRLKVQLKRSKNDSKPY
Chain of UniProt P24863 (P24863 whole entry, looked up): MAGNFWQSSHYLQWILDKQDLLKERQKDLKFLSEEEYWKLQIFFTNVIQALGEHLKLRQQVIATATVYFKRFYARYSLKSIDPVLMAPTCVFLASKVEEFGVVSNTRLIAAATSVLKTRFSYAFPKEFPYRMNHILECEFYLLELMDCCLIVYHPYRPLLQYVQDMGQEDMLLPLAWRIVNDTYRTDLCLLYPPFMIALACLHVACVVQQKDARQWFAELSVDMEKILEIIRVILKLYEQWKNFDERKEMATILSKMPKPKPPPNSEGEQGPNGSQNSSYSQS
Chain of UniProt Q86WR0 (Q86WR0 whole entry, looked up): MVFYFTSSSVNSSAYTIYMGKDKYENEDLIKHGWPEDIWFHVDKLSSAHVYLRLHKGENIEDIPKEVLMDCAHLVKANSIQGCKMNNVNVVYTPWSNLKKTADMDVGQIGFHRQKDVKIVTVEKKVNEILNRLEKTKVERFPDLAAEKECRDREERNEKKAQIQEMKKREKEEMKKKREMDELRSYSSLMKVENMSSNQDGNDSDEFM
Chain of UniProt Q8N960 (Q8N960 whole entry, looked up): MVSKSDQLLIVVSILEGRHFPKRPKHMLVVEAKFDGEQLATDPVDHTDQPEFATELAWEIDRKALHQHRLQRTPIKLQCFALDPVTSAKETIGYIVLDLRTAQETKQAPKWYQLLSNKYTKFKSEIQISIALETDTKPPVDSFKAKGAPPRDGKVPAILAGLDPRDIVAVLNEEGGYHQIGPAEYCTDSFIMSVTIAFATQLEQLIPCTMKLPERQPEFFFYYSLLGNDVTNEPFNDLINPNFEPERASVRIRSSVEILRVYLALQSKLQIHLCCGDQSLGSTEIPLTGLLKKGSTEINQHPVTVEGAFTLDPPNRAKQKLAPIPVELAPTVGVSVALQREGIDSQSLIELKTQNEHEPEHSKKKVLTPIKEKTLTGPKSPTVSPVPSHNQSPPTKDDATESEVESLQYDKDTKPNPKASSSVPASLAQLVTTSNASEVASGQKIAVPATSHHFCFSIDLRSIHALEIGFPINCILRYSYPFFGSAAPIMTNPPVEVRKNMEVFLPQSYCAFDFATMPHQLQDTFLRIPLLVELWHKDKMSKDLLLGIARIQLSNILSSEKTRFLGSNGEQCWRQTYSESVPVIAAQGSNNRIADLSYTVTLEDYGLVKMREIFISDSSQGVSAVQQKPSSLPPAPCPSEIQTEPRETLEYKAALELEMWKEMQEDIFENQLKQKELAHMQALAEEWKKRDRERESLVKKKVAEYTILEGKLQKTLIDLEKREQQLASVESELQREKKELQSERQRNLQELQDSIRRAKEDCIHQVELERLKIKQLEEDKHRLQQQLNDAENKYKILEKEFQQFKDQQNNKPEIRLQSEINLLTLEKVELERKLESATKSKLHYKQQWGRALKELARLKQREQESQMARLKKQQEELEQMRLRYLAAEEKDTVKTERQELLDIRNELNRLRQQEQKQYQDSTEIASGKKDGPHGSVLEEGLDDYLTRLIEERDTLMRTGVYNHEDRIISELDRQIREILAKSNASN
Chain of UniProt Q12981 (Q12981 whole entry, looked up): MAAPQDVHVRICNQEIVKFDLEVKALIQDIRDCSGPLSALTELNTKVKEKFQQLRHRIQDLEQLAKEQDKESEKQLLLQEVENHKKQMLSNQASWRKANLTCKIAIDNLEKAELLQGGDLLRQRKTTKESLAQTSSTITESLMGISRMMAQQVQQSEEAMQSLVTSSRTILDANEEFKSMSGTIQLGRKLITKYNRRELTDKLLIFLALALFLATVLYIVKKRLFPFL
Chain of UniProt P18859 (P18859 whole entry, looked up): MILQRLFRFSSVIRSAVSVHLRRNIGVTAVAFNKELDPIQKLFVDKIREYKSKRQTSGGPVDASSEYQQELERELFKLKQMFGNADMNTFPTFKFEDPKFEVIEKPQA
Chain of UniProt Q8N5S9 (Q8N5S9 whole entry, looked up): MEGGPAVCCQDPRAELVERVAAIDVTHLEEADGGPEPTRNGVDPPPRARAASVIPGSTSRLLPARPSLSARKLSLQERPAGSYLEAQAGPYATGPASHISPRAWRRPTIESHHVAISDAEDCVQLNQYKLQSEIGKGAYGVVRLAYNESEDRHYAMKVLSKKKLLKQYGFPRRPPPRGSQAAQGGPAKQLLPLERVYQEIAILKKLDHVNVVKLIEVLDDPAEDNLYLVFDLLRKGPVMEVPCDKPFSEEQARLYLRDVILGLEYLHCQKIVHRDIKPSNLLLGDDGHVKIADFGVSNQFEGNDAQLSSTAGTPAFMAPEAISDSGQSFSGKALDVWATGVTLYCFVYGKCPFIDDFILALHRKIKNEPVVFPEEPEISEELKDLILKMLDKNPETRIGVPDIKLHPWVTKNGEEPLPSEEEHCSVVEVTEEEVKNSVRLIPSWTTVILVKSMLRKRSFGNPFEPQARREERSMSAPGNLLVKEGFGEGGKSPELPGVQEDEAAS
Chain of UniProt Q8N4Q1 (Q8N4Q1 whole entry, looked up): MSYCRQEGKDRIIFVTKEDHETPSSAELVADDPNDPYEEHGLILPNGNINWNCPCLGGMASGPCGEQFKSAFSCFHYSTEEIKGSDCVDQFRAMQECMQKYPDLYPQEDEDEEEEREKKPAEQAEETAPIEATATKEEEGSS

Compound in this experiment: CS(=O)(=O)N1CCN(Cc2cc3nc(-c4cccc5[nH]ncc45)nc(N4CCOCC4)c3s2)CC1 [pictilisib]
In words: log2 fold change, soluble protein after heating vs DMSO (PISA); higher = thermal stabilisation; K562 lysate, 10 uM; active = over 0.2 and 3.5 SD of the protein, either way, in both replicates (recomputed). In a few lines: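 Log-two fold change in thermal stability relative to solvent controls is reported from duplicates. For each sample, crude K562 extract from dounce-homogenised pellets in PBS pH 7.4 with 1 mM MgCl2, at 1 mg/mL protein, was treated with 10 μM compound for 30 min. Aliquots heated for 3 min across 48°C-58°C were pooled, brought to 0.5% NP-40 at 4°C and cleared at 21,000xg for 90 min. The supernatant was quantified by TMTpro 16plex LC-MS/MS with channel sums equalised.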
As for BRD4 (UniProt O60885), the log2 fold change is 0.015 (inactive).
Take CAMKK1 isoform 2 (UniProt Q8N5S9): the log2 fold change is -0.074 (inactive).
Then ATG13 isoform 2 (UniProt O75143), with 0.014 (inactive); and ATAD1 (UniProt Q8NBU5), with 0.012 (inactive).
As to BSDC1 (UniProt Q9NW68), the log2 fold change was -0.055 (inactive).
With ATP5PF isoform 2 (UniProt P18859), the log2 fold change is -0.088 (inactive).
As to CAD (UniProt P27708), the log2 fold change was -0.02 (inactive).
Consider CHCHD2 (UniProt Q9Y6H1), for which the log2 fold change is 0 (inactive).
CHCHD4 isoform 2 (UniProt Q8N4Q1): the log2 fold change is 0.092 (inactive).
As to CCNC (UniProt P24863), the log2 fold change was 0.036 (inactive).
For the target CELF2 isoform 3 (UniProt O95319), the log2 fold change is 0.032 (inactive).
As for CEP120 (UniProt Q8N960), the log2 fold change is -0.007 (inactive).
The same measure for CCDC25 (UniProt Q86WR0): -0.001 (inactive); for CELF1 isoform 4 (UniProt Q92879): 0.023 (inactive).
For BNIP1 (UniProt Q12981), the log2 fold change was 0.018 (inactive).
Then CHD5 (UniProt Q8TDI0), with 0.007 (inactive); and ATP2B4 (UniProt P23634), with -0.018 (inactive); and CANX isoform 2 (UniProt P27824), with 0.037 (inactive).
For BCKDK (UniProt O14874), the log2 fold change is -0.028 (inactive).
As for CCAR2 (UniProt Q8N163), the log2 fold change is -0.061 (inactive).
For the target CDC40 (UniProt O60508), the log2 fold change was 0.039 (inactive).
Take CDK5RAP2 (UniProt Q96SN8): the log2 fold change was -0.04 (inactive).
